{"source": "paper PMC11006913", "assay_in_all_cases": "PBM; 200 nM protein, PBS", "conditions_in_all_cases": "dsDNA, one strand shown", "key": {"[1]": {"target": "T1, SIX6 (Homo sapiens, UniProt O95475 114-200, L167I)", "T1 sequence": "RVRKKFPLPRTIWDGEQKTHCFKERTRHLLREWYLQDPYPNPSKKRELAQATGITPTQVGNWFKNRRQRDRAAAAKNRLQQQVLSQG"}, "[2]": {"target": "T2, SIX6 (Homo sapiens, UniProt O95475 114-200, T139Q)", "T2 sequence": "T1 sequence with T26Q, I54L"}, "[3]": {"target": "T3, SIX6 (Homo sapiens, UniProt O95475 114-200, L167V)", "T3 sequence": "T1 sequence with I54V"}, "[4]": {"target": "HOXA4 (Homo sapiens, UniProt Q00056 201-287, W262R)", "sequence (Q00056 201-287 W262R)": "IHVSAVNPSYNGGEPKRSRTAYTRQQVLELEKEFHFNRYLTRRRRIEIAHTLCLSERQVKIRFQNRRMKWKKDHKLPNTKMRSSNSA"}, "[5]": {"target": "ALX4 (Homo sapiens, UniProt Q9H161 200-286)", "sequence (Q9H161 200-286)": "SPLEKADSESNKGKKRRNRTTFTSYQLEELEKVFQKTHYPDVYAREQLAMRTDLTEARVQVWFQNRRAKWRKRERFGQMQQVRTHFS"}, "[6]": {"target": "ALX4 (Homo sapiens, UniProt Q9H161 200-286, Q225E)", "sequence (Q9H161 200-286 Q225E)": "as the sequence (Q9H161 200-286) above, with Q26E counted along it"}, "[7]": {"target": "HOXA4 (Homo sapiens, UniProt Q00056 201-287, R217L)", "sequence (Q00056 201-287 R217L)": "as the sequence (Q00056 201-287 W262R) above, with R17L, R62W counted along it"}, "[8]": {"target": "HOXA4 (Homo sapiens, UniProt Q00056 201-287)", "sequence (Q00056 201-287)": "as the sequence (Q00056 201-287 W262R) above, with R62W counted along it"}, "[9]": {"target": "HOXA4 (Homo sapiens, UniProt Q00056 201-287, W262F)", "sequence (Q00056 201-287 W262F)": "as the sequence (Q00056 201-287 W262R) above, with R62F counted along it"}, "[10]": {"target": "HOXC9 (Homo sapiens, UniProt P31274 178-260, K195R)", "sequence (P31274 178-260 K195R)": "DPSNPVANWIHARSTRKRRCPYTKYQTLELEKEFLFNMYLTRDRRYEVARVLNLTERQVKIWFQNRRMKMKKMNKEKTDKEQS"}, "[11]": {"target": "HOXC9 (Homo sapiens, UniProt P31274 178-260)", "sequence (P31274 178-260)": "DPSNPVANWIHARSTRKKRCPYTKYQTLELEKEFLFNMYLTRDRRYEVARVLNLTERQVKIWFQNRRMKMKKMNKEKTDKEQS"}, "[12]": {"target": "HOXC9 (Homo sapiens, UniProt P31274 178-260, R193K)", "sequence (P31274 178-260 R193K)": "as the sequence (P31274 178-260) above, with R16K counted along it"}, "[13]": {"target": "HOXC9 (Homo sapiens, UniProt P31274 178-260, R222W)", "sequence (P31274 178-260 R222W)": "as the sequence (P31274 178-260) above, with R45W counted along it"}, "[14]": {"target": "T4, PAX4 (Homo sapiens, UniProt O43316 9-242, R200K)", "T4 sequence": "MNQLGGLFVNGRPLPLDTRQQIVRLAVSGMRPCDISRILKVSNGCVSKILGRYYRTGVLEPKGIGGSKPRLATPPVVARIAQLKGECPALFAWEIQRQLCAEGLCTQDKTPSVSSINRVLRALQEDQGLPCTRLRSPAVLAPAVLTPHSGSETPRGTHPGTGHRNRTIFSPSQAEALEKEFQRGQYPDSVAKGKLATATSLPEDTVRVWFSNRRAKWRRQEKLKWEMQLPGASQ"}, "[15]": {"target": "T5, PAX4 (Homo sapiens, UniProt O43316 9-242)", "T5 sequence": "T4 sequence with K192R"}, "[16]": {"target": "T6, PAX4 (Homo sapiens, UniProt O43316 9-242, R200Q)", "T6 sequence": "T4 sequence with K192Q"}, "[17]": {"target": "T7, PAX4 (Homo sapiens, UniProt O43316 9-242, F177V)", "T7 sequence": "T4 sequence with F169V, K192R"}, "[18]": {"target": "T8, PAX4 (Homo sapiens, UniProt O43316 9-242, F177Y)", "T8 sequence": "T4 sequence with F169Y, K192R"}, "[19]": {"target": "T9, PAX4 (Homo sapiens, UniProt O43316 9-242, R227W)", "T9 sequence": "T4 sequence with K192R, R219W"}, "[20]": {"target": "HOXB6 (Homo sapiens, UniProt P17509 132-218, K202E)", "sequence (P17509 132-218 K202E)": "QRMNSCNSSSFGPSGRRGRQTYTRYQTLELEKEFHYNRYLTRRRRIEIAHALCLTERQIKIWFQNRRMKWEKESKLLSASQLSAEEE"}, "[21]": {"target": "ALX1 (Homo sapiens, UniProt Q15699 118-204, L144V)", "sequence (Q15699 118-204 L144V)": "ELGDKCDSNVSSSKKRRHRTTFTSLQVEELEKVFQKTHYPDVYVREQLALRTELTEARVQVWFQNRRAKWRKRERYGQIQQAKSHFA"}, "[22]": {"target": "ALX3 (Homo sapiens, UniProt O95076 139-225, N203Q)", "sequence (O95076 139-225 N203Q)": "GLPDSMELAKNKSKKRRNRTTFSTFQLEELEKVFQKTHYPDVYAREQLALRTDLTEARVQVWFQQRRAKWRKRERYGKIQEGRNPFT"}, "[23]": {"target": "ALX1 (Homo sapiens, UniProt Q15699 118-204, L144R)", "sequence (Q15699 118-204 L144R)": "as the sequence (Q15699 118-204 L144V) above, with V27R counted along it"}, "[24]": {"target": "ALX3 (Homo sapiens, UniProt O95076 139-225)", "sequence (O95076 139-225)": "as the sequence (O95076 139-225 N203Q) above, with Q65N counted along it"}, "[25]": {"target": "ALX3 (Homo sapiens, UniProt O95076 139-225, L168Q)", "sequence (O95076 139-225 L168Q)": "as the sequence (O95076 139-225 N203Q) above, with L30Q, Q65N counted along it"}, "[26]": {"target": "ALX3 (Homo sapiens, UniProt O95076 139-225, L168V)", "sequence (O95076 139-225 L168V)": "as the sequence (O95076 139-225 N203Q) above, with L30V, Q65N counted along it"}, "[27]": {"target": "NKX3-2 (Homo sapiens, UniProt P78367 192-278, P234S)", "sequence (P78367 192-278 P234S)": "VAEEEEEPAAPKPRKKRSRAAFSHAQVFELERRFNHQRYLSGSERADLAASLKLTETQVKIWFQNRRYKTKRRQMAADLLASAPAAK"}, "[28]": {"target": "ALX1 (Homo sapiens, UniProt Q15699 118-204)", "sequence (Q15699 118-204)": "as the sequence (Q15699 118-204 L144V) above, with V27L counted along it"}, "[29]": {"target": "ALX3 (Homo sapiens, UniProt O95076 139-225, N203S)", "sequence (O95076 139-225 N203S)": "as the sequence (O95076 139-225 N203Q) above, with Q65S counted along it"}, "[30]": {"target": "HOXB6 (Homo sapiens, UniProt P17509 132-218)", "sequence (P17509 132-218)": "as the sequence (P17509 132-218 K202E) above, with E71K counted along it"}, "[31]": {"target": "NKX3-2 (Homo sapiens, UniProt P78367 192-278)", "sequence (P78367 192-278)": "as the sequence (P78367 192-278 P234S) above, with S43P counted along it"}}, "note": "Residue numbers refer to the chain shown, from its start."}
{"sequence": "CAGATATC", "values": [{"measurement": "binding signal", "setting": "[1]", "result": "11.1 upbm affinity estimate (log intensity, higher = more binding, comparable within an allelic series)"}, {"measurement": "binding signal", "setting": "[2]", "result": "11.1 upbm affinity estimate (log intensity, higher = more binding, comparable within an allelic series)"}, {"measurement": "binding signal", "setting": "[3]", "result": "10.8 upbm affinity estimate (log intensity, higher = more binding, comparable within an allelic series)"}]}
{"sequence": "CCGAAGGC", "values": [{"measurement": "binding signal", "setting": "[4]", "result": "9.78 upbm affinity estimate (log intensity, higher = more binding, comparable within an allelic series)"}, {"measurement": "binding signal", "setting": "[5]", "result": "8.05 upbm affinity estimate (log intensity, higher = more binding, comparable within an allelic series)"}, {"measurement": "binding signal", "setting": "[6]", "result": "8.35 upbm affinity estimate (log intensity, higher = more binding, comparable within an allelic series)"}, {"measurement": "binding signal", "setting": "[7]", "result": "9.88 upbm affinity estimate (log intensity, higher = more binding, comparable within an allelic series)"}, {"measurement": "binding signal", "setting": "[8]", "result": "9.96 upbm affinity estimate (log intensity, higher = more binding, comparable within an allelic series)"}, {"measurement": "binding signal", "setting": "[9]", "result": "9.89 upbm affinity estimate (log intensity, higher = more binding, comparable within an allelic series)"}]}
{"sequence": "AGCCCGAG", "values": [{"measurement": "binding signal", "setting": "[4]", "result": "9.9 upbm affinity estimate (log intensity, higher = more binding, comparable within an allelic series)"}, {"measurement": "binding signal", "setting": "[10]", "result": "9.64 upbm affinity estimate (log intensity, higher = more binding, comparable within an allelic series)"}, {"measurement": "binding signal", "setting": "[7]", "result": "9.88 upbm affinity estimate (log intensity, higher = more binding, comparable within an allelic series)"}, {"measurement": "binding signal", "setting": "[11]", "result": "9.62 upbm affinity estimate (log intensity, higher = more binding, comparable within an allelic series)"}, {"measurement": "binding signal", "setting": "[12]", "result": "9.59 upbm affinity estimate (log intensity, higher = more binding, comparable within an allelic series)"}, {"measurement": "binding signal", "setting": "[8]", "result": "9.65 upbm affinity estimate (log intensity, higher = more binding, comparable within an allelic series)"}, {"measurement": "binding signal", "setting": "[13]", "result": "9.78 upbm affinity estimate (log intensity, higher = more binding, comparable within an allelic series)"}, {"measurement": "binding signal", "setting": "[9]", "result": "9.85 upbm affinity estimate (log intensity, higher = more binding, comparable within an allelic series)"}]}
{"sequence": "GACCCTCC", "values": [{"measurement": "binding signal", "setting": "[4]", "result": "9.82 upbm affinity estimate (log intensity, higher = more binding, comparable within an allelic series)"}, {"measurement": "binding signal", "setting": "[10]", "result": "9.64 upbm affinity estimate (log intensity, higher = more binding, comparable within an allelic series)"}, {"measurement": "binding signal", "setting": "[7]", "result": "9.94 upbm affinity estimate (log intensity, higher = more binding, comparable within an allelic series)"}, {"measurement": "binding signal", "setting": "[11]", "result": "9.69 upbm affinity estimate (log intensity, higher = more binding, comparable within an allelic series)"}, {"measurement": "binding signal", "setting": "[12]", "result": "9.67 upbm affinity estimate (log intensity, higher = more binding, comparable within an allelic series)"}, {"measurement": "binding signal", "setting": "[8]", "result": "9.94 upbm affinity estimate (log intensity, higher = more binding, comparable within an allelic series)"}, {"measurement": "binding signal", "setting": "[13]", "result": "9.65 upbm affinity estimate (log intensity, higher = more binding, comparable within an allelic series)"}, {"measurement": "binding signal", "setting": "[9]", "result": "9.9 upbm affinity estimate (log intensity, higher = more binding, comparable within an allelic series)"}]}
{"sequence": "CCCTGGTC", "values": [{"measurement": "binding signal", "setting": "[4]", "result": "9.79 upbm affinity estimate (log intensity, higher = more binding, comparable within an allelic series)"}, {"measurement": "binding signal", "setting": "[14]", "result": "9.07 upbm affinity estimate (log intensity, higher = more binding, comparable within an allelic series)"}, {"measurement": "binding signal", "setting": "[15]", "result": "9.08 upbm affinity estimate (log intensity, higher = more binding, comparable within an allelic series)"}, {"measurement": "binding signal", "setting": "[7]", "result": "9.68 upbm affinity estimate (log intensity, higher = more binding, comparable within an allelic series)"}, {"measurement": "binding signal", "setting": "[16]", "result": "9.25 upbm affinity estimate (log intensity, higher = more binding, comparable within an allelic series)"}, {"measurement": "binding signal", "setting": "[17]", "result": "9.22 upbm affinity estimate (log intensity, higher = more binding, comparable within an allelic series)"}, {"measurement": "binding signal", "setting": "[8]", "result": "9.69 upbm affinity estimate (log intensity, higher = more binding, comparable within an allelic series)"}, {"measurement": "binding signal", "setting": "[18]", "result": "9.15 upbm affinity estimate (log intensity, higher = more binding, comparable within an allelic series)"}, {"measurement": "binding signal", "setting": "[19]", "result": "9.21 upbm affinity estimate (log intensity, higher = more binding, comparable within an allelic series)"}, {"measurement": "binding signal", "setting": "[9]", "result": "9.7 upbm affinity estimate (log intensity, higher = more binding, comparable within an allelic series)"}]}
{"sequence": "CAGCCTCC", "values": [{"measurement": "binding signal", "setting": "[4]", "result": "9.65 upbm affinity estimate (log intensity, higher = more binding, comparable within an allelic series)"}, {"measurement": "binding signal", "setting": "[20]", "result": "8.86 upbm affinity estimate (log intensity, higher = more binding, comparable within an allelic series)"}, {"measurement": "binding signal", "setting": "[7]", "result": "9.73 upbm affinity estimate (log intensity, higher = more binding, comparable within an allelic series)"}, {"measurement": "binding signal", "setting": "[21]", "result": "6.61 upbm affinity estimate (log intensity, higher = more binding, comparable within an allelic series)"}, {"measurement": "binding signal", "setting": "[22]", "result": "7.63 upbm affinity estimate (log intensity, higher = more binding, comparable within an allelic series)"}, {"measurement": "binding signal", "setting": "[23]", "result": "6.48 upbm affinity estimate (log intensity, higher = more binding, comparable within an allelic series)"}, {"measurement": "binding signal", "setting": "[8]", "result": "9.62 upbm affinity estimate (log intensity, higher = more binding, comparable within an allelic series)"}, {"measurement": "binding signal", "setting": "[24]", "result": "7.74 upbm affinity estimate (log intensity, higher = more binding, comparable within an allelic series)"}, {"measurement": "binding signal", "setting": "[25]", "result": "7.64 upbm affinity estimate (log intensity, higher = more binding, comparable within an allelic series)"}, {"measurement": "binding signal", "setting": "[26]", "result": "7.62 upbm affinity estimate (log intensity, higher = more binding, comparable within an allelic series)"}, {"measurement": "binding signal", "setting": "[27]", "result": "10.7 upbm affinity estimate (log intensity, higher = more binding, comparable within an allelic series)"}, {"measurement": "binding signal", "setting": "[28]", "result": "6.39 upbm affinity estimate (log intensity, higher = more binding, comparable within an allelic series)"}, {"measurement": "binding signal", "setting": "[9]", "result": "9.71 upbm affinity estimate (log intensity, higher = more binding, comparable within an allelic series)"}, {"measurement": "binding signal", "setting": "[29]", "result": "7.61 upbm affinity estimate (log intensity, higher = more binding, comparable within an allelic series)"}, {"measurement": "binding signal", "setting": "[30]", "result": "8.88 upbm affinity estimate (log intensity, higher = more binding, comparable within an allelic series)"}, {"measurement": "binding signal", "setting": "[31]", "result": "10.7 upbm affinity estimate (log intensity, higher = more binding, comparable within an allelic series)"}]}
